Reference: PubChem BioAssay
Results filed as inconclusive are left out. Active and inactive are the calls of the source. Unless noted, no stated cut-off is given here; in the data, active means inhibition above about 80%; inactive means the rest.

Key:
[1] = viability loss in pontine glioma line – cell-based, SU-DIPG-XIII, MIPE5.0, CellTiter-Glo, qHTS, dose response (AID 1347064; cut-off not given, nearly all actives have AC50 up to about 23 µM;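 on AC50: cells exposed to compound for 48 hours before the viability read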); conditions: CellTiter-Glo ATP luminescence
[2] = viability loss in pontine glioma line – cell-based, SU-DIPG-XXV, MIPE5.0, CellTiter-Glo, qHTS, dose response (AID 1347065; cut-off not given, nearly all actives have AC50 up to about 26 µM;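 further: cells exposed to compound for 48 hours before ATP readout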); conditions: CellTiter-Glo ATP luminescence
[3] = JHH-DIPG-1 glioma cell viability, MIPE5.0 library, CellTiter-Glo luminescence, qHTS (AID 1347067; cut-off not given, nearly all actives have AC50 up to about 26 µM;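 further: cells exposed to compound for 48 hours before readout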); conditions: JHH-DIPG-1 glioma viability, CellTiter-Glo ATP luminescence
[4] = growth inhibition of DIPG cells – cell-based, MIPE5.0 library, qHTS (AID 1347068; cut-off not given, nearly all actives have IC50 up to about 30 µM;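 on IC50: cells exposed to compound for 48 hours before viability readout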); conditions: SU-DIPG-XXV viability
[5] = growth inhibition, single agent or in combination, cell-based, chromothripsis tumors, cisplatin or BGB combos (AID 1671449); conditions: LFS_MB_P medulloblastoma cells;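 further: cells exposed for 96 hours; 0% = vehicle DMSO and 100% = killing by high DMSO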
[6] = growth inhibition, single agent and combos, cell-based, chromothripsis tumors, cisplatin or BGB combos (AID 1671450); conditions: HDN33 neuroblastoma cells, stronger effect = higher value;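 further: cells exposed to compound for four days; 0% = vehicle DMSO and 100% = cell killing by high DMSO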
[7] = growth inhibition, single agents and combos, ICB984, cell-based, cisplatin or BGB combos, synergistic combos for chromothripsis tumors (AID 1671451; call rule not given here;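 further: cells exposed for 96 hours before readout; 0% = vehicle DMSO and 100% = killing by high DMSO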); conditions: ICB984 medulloblastoma cells, drug combinations, stronger effect = higher value
[8] = growth inhibition, single agents and combos, LFS_MB_1R, cell-based, cisplatin or BGB combos, synergistic combos for chromothripsis tumors (AID 1671452); conditions: LFS_MB_1R medulloblastoma cells, stronger effect = higher value;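 further: cells exposed for 96 hours before readout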
[9] = growth inhibition, single agents and combos, HTB85, cell-based, BGB or cisplatin IC20 combos, synergistic combos for chromothripsis tumors (AID 1671453); conditions: HTB85 osteosarcoma cells, drug combinations, stronger effect = higher value;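 further: cells exposed for 96 hours before readout; 0% = vehicle DMSO and 100% = high DMSO killing control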
[10] = growth inhibition, single agents and combos, CRL2098, cell-based, BGB or cisplatin IC20 combos, synergistic combos for chromothripsis tumors (AID 1671454); conditions: CRL2098 osteosarcoma cells, drug combinations, stronger effect = higher value;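 further: cells exposed for 96 h before readout; 0% = vehicle DMSO and 100% = killing by high DMSO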
[11] = growth inhibition, single agents and combos, HD-MB03, cell-based, BGB or cisplatin IC20 combos, synergistic combos for chromothripsis tumors (AID 1671455; in the data active means inhibition above about 83%;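 further: 0% = vehicle DMSO and 100% = high DMSO as cytotoxic control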); conditions: HD-MB03 medulloblastoma cells, stronger effect = higher value
[12] = growth inhibition, single agents and combos, UWB1.289, cell-based, BGB or cisplatin combos, synergistic combos for chromothripsis tumors (AID 1671456); conditions: UWB1.289 ovarian carcinoma cells, stronger effect = higher value;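 further: cells exposed to compound for four days; 0% = vehicle DMSO and 100% = killing by high DMSO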
[13] = growth inhibition, single agents and combos, LFS_MB_2R, cell-based, cisplatin combos, synergistic combos for chromothripsis tumors (AID 1671457); conditions: LFS_MB_2R medulloblastoma cells, stronger effect = higher value;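 further: cells exposed to compound for four days before readout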
[14] = growth inhibition, MDA-MB-436, cell-based, BGB or cisplatin combos, synergistic combos for chromothripsis tumors (AID 1671458; call rule not given here;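 further: cells exposed for 96 hours; 0% = vehicle DMSO and 100% = killing by high DMSO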); conditions: MDA-MB-436 breast carcinoma growth inhibition, drug combinations, stronger effect = higher value
[15] = UWB1.289_BRCA1 ovarian cancer growth, cell-based, BGB or cisplatin combinations (AID 1671459); conditions: UWB1.289 BRCA1 ovarian carcinoma, drug combinations, stronger effect = higher value
[16] = drug combination toxicity in non-malignant astrocytes – cell-based, BGB or cisplatin IC20 combos, cytotoxicity control for chromothriptic childhood tumor combination screen (AID 1671460); conditions: Human astrocytes, viability inhibition, drug combinations, at 0.5 µM, stronger effect = higher value;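 further: cells exposed to compounds for 96 hours before viability readout; 0% = vehicle and 100% = killing control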
[17] = BT084 cell growth, single and combined drugs, ICGC_MB145, cisplatin and BGB IC40 combos (AID 1671461); conditions: BT084 medulloblastoma cells, drug combinations, stronger effect = higher value;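 further: cells exposed to drugs for 96 hours; 0% = vehicle DMSO and 100% = high DMSO full killing control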
[18] = RCMB18 cell growth, single agent and combined, cisplatin and BGB IC40 combos (AID 1671462); conditions: RCMB18 medulloblastoma cells, stronger effect = higher value;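 further: cells exposed to compound for four days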
[19] = CRL1545 cell growth, single agent and combined, cisplatin and BGB IC20 combos (AID 1671464); conditions: CRL1545 osteosarcoma cells, stronger effect = higher value;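 further: cells exposed to compound for 96 hours before readout; 0% = vehicle DMSO and 100% = high DMSO killing control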
[20] = viability loss with induced miR-34 in A549 – imaging, A549 dox-inducible miR-34, nuclei and caspase counts, primary screen (AID 1347080;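 active means compounds whose cell count with miR-34 switched on is under 0.7 times the count with it off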); conditions: A549 miR-34 inducible, Hoechst nuclei count, 48 h
[21] = MELAS cybrid and Rieske KO viability enhancers – cell-based, MELAS cybrids, Rieske KO mouse fibroblasts, CellTiter-Glo, primary screen (AID 1508586;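 active means mean z-score across replicates of 1.96 or higher in either the MELAS or the Rieske mutant cell line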;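 further: z relative to plate mean and SD of compound and empty wells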); conditions: low glucose
[22] = measured here: combination with BGB IC40, at 0.05 µM
[23] = measured here: with BGB IC20 combination, at 0.5 µM
[24] = measured here: with cisplatin IC20 combination, at 0.5 µM
[25] = measured here: combination with cisplatin, at 0.5 µM
[26] = measured here: combination with cisplatin, at 5 µM

c1cc(Nc2cc(C3CC3)[nH]n2)nc(Nc2ccc3nc[nH]c3c2)n1
AC50 [1]: 0.468 µM (active)
AC50 [2]: 0.59 µM (active)
AC50 [3]: 0.742 µM (active)
IC50 [4]: 1.48 µM (active)
inhibition ([5]; at 0.5 µM, stronger effect = higher value): -28.9% (inactive)
inhibition ([5]; measured here: combination with BGB IC20, at 0.005 µM): -28.7%
inhibition ([5]; measured here: combination with BGB IC40, at 0.005 µM): 66.9%
inhibition [5, 22]: 3.2%
inhibition ([5]; measured here: combination with cisplatin, at 0.5 µM, stronger effect = higher value): -45.7%
inhibition ([5]; measured here: combination with cisplatin, at 5 µM, stronger effect = higher value): 97.7%
inhibition ([6]; BGB combo, at 5 µM): 80.3%
inhibition ([6]; at 0.5 µM): 13.6% (inactive)
inhibition ([6]; cisplatin combo, at 5 µM): 56.8%
inhibition [6, 23]: 15.5%
inhibition [6, 24]: 11.8%
inhibition ([6]; single agent, at 5 µM): 65%
inhibition ([7]; BGB IC20 combo, at 0.005 µM): 91.8%
inhibition ([7]; BGB IC40 combo, at 0.005 µM): 91.5%
inhibition ([7]; BGB IC40 combo, at 0.05 µM): 101%
inhibition ([7]; at 0.5 µM): -13.7% (inactive)
inhibition ([7]; cisplatin combo, at 0.05 µM): 102%
inhibition ([7]; cisplatin combo, at 0.5 µM): -28%
inhibition ([7]; cisplatin combo, at 5 µM): -12.8%
inhibition ([7]; measured here: 5 uM single agent, at 5 µM): -7.27%
inhibition ([8]; at 0.5 µM): 96.2% (active)
inhibition [8, 22]: 10.7%
inhibition [8, 25]: 97.7%
inhibition [8, 26]: 98.3%
inhibition ([9]; at 0.5 µM): 92.1% (active)
inhibition ([9]; measured here: with BGB IC20, at 0.5 µM): 97.4%
inhibition ([9]; measured here: with BGB IC20, at 5 µM): 98.4%
inhibition ([9]; measured here: with cisplatin IC20, at 0.5 µM): 83.5%
inhibition ([9]; measured here: with cisplatin IC20, at 5 µM): 99.3%
inhibition ([9]; single agent, at 5 µM): 99.5%
inhibition ([10]; at 0.5 µM): 28.9% (inactive)
inhibition ([10]; measured here: combination with BGB at IC20, at 0.5 µM): 57.3%
inhibition ([10]; measured here: combination with cisplatin at IC20, at 0.5 µM): 27.4%
inhibition ([11]; at 0.5 µM): 31.9% (inactive)
inhibition ([11]; measured here: combo with BGB at IC20, at 0.5 µM): 43.7%
inhibition ([11]; measured here: combo with cisplatin at IC20, at 0.5 µM): 6.87%
inhibition ([12]; at 0.5 µM): 67.4% (inactive)
inhibition ([12]; measured here: inhibition with BGB combination, at 0.05 µM): 37.1%
inhibition ([12]; measured here: inhibition with cisplatin combination, at 0.05 µM): -9.86%
inhibition ([13]; at 0.5 µM): 80.7% (active)
inhibition [13, 25]: 87.3%
inhibition [13, 26]: 91.1%
inhibition ([14]; at 0.5 µM): 23.1% (inactive)
inhibition ([14]; measured here: BGB combination, at 0.5 µM): 22.4%
inhibition ([14]; measured here: BGB combination, at 5 µM): 75.1%
inhibition ([14]; measured here: cisplatin combination, at 0.5 µM): 5.08%
inhibition ([14]; measured here: cisplatin combination, at 5 µM): 88.8%
inhibition ([15]; BGB combination, concentration series, at 5 µM): 73.5%
inhibition ([15]; at 0.5 µM): 79.3% (inactive)
inhibition ([15]; cisplatin combination, concentration series, at 5 µM): 72.2%
inhibition [16]: 14.6% (inactive)
inhibition ([16]; measured here: combo with BGB IC20): 33.6%
inhibition ([16]; measured here: combo with cisplatin IC20): -4.62%
inhibition ([17]; at 0.5 µM): 44.8% (inactive)
inhibition ([17]; cisplatin combination, at 0.5 µM): 31.8%
inhibition ([17]; cisplatin combination, at 5 µM): -81%
inhibition ([17]; measured here: BGB IC40 combination 0.05 uM, at 0.05 µM): -10.1%
inhibition ([17]; single agent, at 5 µM): 22.9%
inhibition ([18]; at 0.5 µM): 73.8% (inactive)
inhibition ([18]; cisplatin combo, at 5 µM): 83.5%
inhibition ([18]; measured here: BGB IC40 combination, at 0.05 µM): 22.4%
inhibition [18, 25]: 76.4%
inhibition ([18]; single agent, at 5 µM): 84.3%
inhibition ([19]; at 0.5 µM): -7.32% (inactive)
inhibition [19, 23]: -9.54%
inhibition [19, 24]: -7.92%
inhibition ([19]; single agent, at 0.05 µM): -26.3%
inhibition ([19]; single agent, at 5 µM): 81.3%

O=C(NNc1ccccc1)c1ccncc1
outcome [1]: inactive
outcome [2]: inactive
outcome [4]: inactive
fold change ([20]; stronger effect = lower value, cell number ratio, induced over uninduced): 0.922 (inactive)
fold change ([20]; measured here: relative caspase fold change +Dox/-Dox): 0.452
cell count ([20]; measured here: total cells with miR-34 induction, stronger effect = lower value): 7960
cell count ([20]; measured here: total cells without miR-34 induction): 8630
z-score ([21]; MELAS cybrid survival, CellTiter-Glo 48 h, stronger effect = higher value): -0.433 (inactive)
z-score ([21]; Rieske KO mouse fibroblast survival, CellTiter-Glo 72 h): -1.65

Nc1nc2c(c(=O)[nH]1)N1CN(c3ccc(C(=O)N[C@@H](CCC(=O)O)C(=O)O)cc3)CC1CN2 (stereo partly drawn)
outcome [1]: inactive
outcome [3]: inactive
